Screening results from PubChem.
This is one part of a sample in which hits are shown more often than they occur.
Methyltransferases: Primary Screen for Target Class Profiling of Small Molecule Inhibitors of Methyltransferases | hit rate 3.9% among 25,000 | purified enzyme, MTase-Glo SAH luminescence; hits give low values | calls only at 40 µM; call rule not given here
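Each enzyme was assayed with SAM and its substrate. SAH formation detected by MTase-Glo luminescence; single-point 40 uM screen[…].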
Numbers without * were called inactive; i = inactive; + = active, no number; ! = not confirmed by another sample. On the % scale 0 is the no-effect control and ±100 the full control effect.

SMILES	Methyltransferases
O=c1cc(O)cc(/C=C/c2ccc(O)c(O)c2)o1	+
CC(C)CNC(=O)c1ccc2c(=O)n(C(C)C)c3nn(CC(=O)Nc4cccc(Cl)c4)c(=O)n3c2c1	i
COc1cc(C[C@@]2(O)CO[C@@H](c3ccc(O[C@@H]4O[C@H](CO)[C@@H](O)[C@H](O)[C@H]4O)c(OC)c3)[C@H]2CO)ccc1O	i
COc1ccccc1CN1C(=O)c2cc(C(C)(C)C)nn2CC1(C)C(=O)NC1CCCCC1 (configuration not stated)	i
CCC(C)NC(=O)c1ccc2c(=O)n(C)c3nnc(SCC(=O)c4ccc(C)cc4C)n3c2c1 (configuration not stated)	i
O=C(NCc1ccc2c(c1)OCO2)c1sc(=S)n2c1[nH]c(=O)c1ccc(Cl)cc12	+
COc1ccc(OC)c2c1cc1n2CC(C)(C(=O)NC2CCCCC2C)N(Cc2ccccc2)C1=O (configuration not stated)	i
O=C(Nc1ccc([N+](=O)[O-])cc1Cl)c1cc(Cl)ccc1O	i
Cc1ccc(NC(=O)c2cc3n(n2)CC(C)(C(=O)NC2CCCCCC2)N(C)C3=O)cc1C (configuration not stated)	i
CCN1C(=O)c2c(C(=O)NCc3cccc(Cl)c3)ncn2CC1(C)C(=O)NC1CCCC1 (configuration not stated)	i
CCC(O)C1CCN(C(=O)c2cnn3cc(CN(CC)CC)cnc23)CC1 (configuration not stated)	i
CCOc1cc(CNC(=O)c2cc3n(n2)CC(C)(C(=O)NCc2ccccc2)N(C)C3=O)ccc1OC (configuration not stated)	i
CC(C)Cn1c(=O)c2ccccc2n2c(SCC(=O)Nc3ccc(Cl)cc3)nnc12	i
Cc1ccc(CNC(=O)Cn2nc3n(CCC(C)C)c(=O)c4ccc(C(=O)NC(C)C)cc4n3c2=O)cc1	i
Cc1cccc(N2CCN(S(=O)(=O)c3cc4c(cc3Br)n(C)c(=O)n4C)CC2)c1C	i
CC1(C(=O)NC2CCCCC2)Cn2nc(-c3ccco3)cc2C(=O)N1Cc1ccc(Cl)cc1 (configuration not stated)	i
CC(C)CCn1c(=O)c2ccc(C(=O)NC3CCCC3)cc2n2c(=O)n(CC(=O)NC(C)C)nc12	i
Cc1ccc(NC(=O)N2CCn3cccc3C2C(C)C)cc1C (configuration not stated)	i
C=C1C(=O)O[C@@H]2C/C(C)=C\C(=O)/C=C(\C)[C@@H](OC(=O)/C(C)=C\C)[C@H](O)[C@@H]12	i
CCc1cccc(NC(=O)Cn2nc3n(CC(C)C)c(=O)c4ccc(C(=O)NCC(C)C)cc4n3c2=O)c1	i
COC(=O)C1=CO[C@@H](O[C@@H]2O[C@H](CO)[C@@H](O)[C@H](O)[C@H]2O)[C@@H]2[C@@H](CO)[C@@H](O)C(O)[C@H]12 (some centres not stated)	i
CC(C)CNC(=O)c1ccc2c(=O)n(C(C)C)c3nn(CC(=O)N(C)c4ccc(F)cc4)c(=O)n3c2c1	i
O=C(Nc1ccccc1C(F)(F)F)N1CCCC(Cn2cnc3cccnc32)C1 (configuration not stated)	i
CC(C)CC(NC(=O)OCc1ccccc1)C(=O)NC(CC(C)C)C(=O)NC(CCC(=O)O)C(=O)Nc1ccc2ccccc2c1 (configuration not stated)	i
Cc1ccc(S(=O)(=O)/C=C/C#N)cc1	+!
SMILES	Methyltransferases
Cc1ccc(NC(=O)c2ccc(CN3CCNCC3)cc2)cc1Nc1nccc(-c2cccnc2)n1	i
CC(C)Cn1c(=O)c2ccc(C(=O)NC(C)C)cc2n2c(=O)n(Cc3ccccc3Cl)nc12	i
C=C(C)C1Cc2cc(C(=O)OC3OC(CO)C(O)C(O)C3O)ccc2O1 (configuration not stated)	+
C=Cc1cc2oc(-c3ccc(O)c(F)c3)nc2cc1O	+
CC(C)c1c2cc(-c3ccnc(NC4CCC(NC5CCOCC5)CC4)n3)ccc2nn1C (configuration not stated)	+
Cc1ccccc1CNC(=O)CNC(=O)C1(C)Cn2c(cc3ccccc32)C(=O)N1C (configuration not stated)	i
CC1CCCC(NC(=O)C2(C)Cn3c(cc4sccc43)C(=O)N2Cc2ccccc2Cl)C1C (configuration not stated)	i
COc1cc2c(cc1O)CC[C@H]1[C@@H]2CC[C@]2(C)[C@H](O)CC[C@@H]12	+
COc1ccc(CNC(=O)c2ncn3c2C(=O)N(C2CC2)C(C)(C(=O)NCc2ccc(F)cc2)C3)cc1 (configuration not stated)	i
CC1CCN(CCCNC(=O)CCc2nnc3n(Cc4ccc(Cl)cc4)c(=O)c4ccccc4n23)CC1	+
CC(=O)NCCCCn1c2c(c3ccccc31)C(=O)NCC2	+
COc1ccc(OC)c2c1cc1n2CC(C)(C(=O)NC2CCC(C)CC2)N(Cc2cccnc2)C1=O (configuration not stated)	i
CCCN(CCC)CCCN1C(=O)c2cc3sccc3n2CC1(C)C(=O)NC1CCCCCC1 (configuration not stated)	i
CCCc1cc2c(-c3ccccc3)cc(=O)oc2cc1OCc1ccc(C(=O)O)o1	+
COc1ccc(-c2cc3n(n2)CC(C)(C(=O)NCc2ccccc2OC)N(Cc2ccccc2F)C3=O)cc1 (configuration not stated)	i
CC(C)Oc1ccc(CN2C(=O)c3cc4sccc4n3CC2(C)C(=O)NC2CCCCC2C)cc1 (configuration not stated)	i
Cc1cc2[nH]c(=O)[nH]c2cc1S(=O)(=O)NC1CCCCC1	i
O=C(O)c1cc(-c2cccc(CO)c2)cc(S(=O)(=O)NC2CCCC2)c1	i
Cc1ccc(NC(=O)Cn2nc3n(C)c(=O)c4ccc(C(=O)NC5CCCC5)cc4n3c2=O)c(Cl)c1	i
CC(C)OCCCn1c(=O)c2ccccc2n2c(CCC(=O)NCCc3ccccc3)nnc12	i
CCOC(=O)C1=C(C)NC(C)=C(C(=O)OC)C1c1cccc([N+](=O)[O-])c1 (configuration not stated)	i
COc1ccc(CNC(=O)C2(C)Cn3cnc(C(=O)NCCc4ccccc4)c3C(=O)N2C2CC2)cc1 (configuration not stated)	i
COc1cc2ncnc(Nc3cccc(O)c3)c2cc1OC	i
Cc1cccc(CNC(=O)CCn2ccc3cc(S(=O)(=O)N4CCCCC4)ccc32)c1	i
CC(C)NC(=O)CSc1nnc2n(C)c(=O)c3ccc(C(=O)NC4CCCC4)cc3n12	i
SMILES	Methyltransferases
Cc1ccc(NC(=O)N2CCn3cccc3C2C(C)C)c(C)c1 (configuration not stated)	i
CC1(C(=O)NC2CCCC2)Cn2c(ccc2-c2ccco2)C(=O)N1c1ccc(F)cc1 (configuration not stated)	i
Cn1cc(C(=O)OCC2CCN(CCNS(C)(=O)=O)CC2)c2ccccc21	i
Nc1ncnc2c1ncn2[C@@H]1O[C@H](CO)C[C@H]1O	i
N=C(N)c1ccccc1	i
CCc1ccccc1NC(=O)c1ncn2c1C(=O)N(C1CC1)C(C)(C(=O)NCc1ccccc1OC)C2 (configuration not stated)	i
COc1ccc(NC(=O)c2cc3c(s2)CN(C2CCCC2)C3)c(OC)c1	i
C=C1C(=O)O[C@@H]2/C=C(\C)CC/C=C(/C=O)[C@H](OC)[C@@H](OC(=O)C(C)C)[C@@H]12	i
